# Screens: PubChem, several laboratories
# TIM10 inh – growth inhibitors of TIM10 yeast strain | inhibition, % at 10 µM | S. cerevisiae TIM10 strain growth, BacTiter-Glo luminescence, 24 h | actives 1.4% (n = 330,000);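 active = inhibition of 40% or more at the single tested concentration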;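 also: wild-type TIM10 isogenic control strain grown at permissive 25 °C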
# NLRP3 yeast inh – inhibitors of NALP3 inflammasome in yeast. Yeast reconstituted NLRP3/ASC/caspase-1, beta-gal luminescence, 24 h. inhibition, % at 10 µM. actives 0.39% (n = 330,000);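 active = inhibition of 50% or more; inactive = inhibition below 50%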;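 also: plate controls were induced DMSO wells for no effect and uninduced yeast grown without galactose for full effect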
# tim23-1 inh – tim23-1 yeast growth inhibition; S. cerevisiae tim23-1 growth, BacTiter-Glo luminescence, 24 h; inhibition, % at 20 µM; actives 1.3% (n = 330,000); AID 463212;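 active = growth inhibition of the mutant yeast at or above 50%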;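 also: temperature-sensitive mutant grown at 25 °C; plate controls were DMSO-treated mutant yeast for no effect and medium wells lacking yeast for full effect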
# tim10-1 inh – growth inhibitors of tim10-1 mutant yeast; S. cerevisiae tim10-1 ts strain growth, BacTiter-Glo, 24 h; inhibition, % at 20 µM; actives 2.2% (n = 330,000); AID 463190;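 active = inhibition of at least 40%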;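 also: mutant grown at 25 °C; 0% = DMSO wells with yeast and 100% = wells holding no yeast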
# SKKanGAS inh – inhibitors of SKKanGAS S. pyogenes growth in kanamycin (SK-promoter or general growth effect) | BacTiter-Glo, 6 h | inhibition, % at 7.5 µM | actives 1.3% (n = 300,000);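 active = mean replicate score, as percent of positive control median, at least 50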;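 also: strain carries kanamycin resistance gene driven by streptokinase promoter and grows in 40 µg/ml kanamycin; loss of luminescence reflects streptokinase promoter inhibition or plain growth inhibition; 0% = median of DMSO wells and 100% = positive control at its reference dose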
# The depositor's hits bear a star; nt = not tested or not shown. Most compounds without a hit are left out; they make up all but 4.6% or so of the library.
SMILES,TIM10 inh,NLRP3 yeast inh,tim23-1 inh,tim10-1 inh,SKKanGAS inh
Cc1ccc(N=C(/N=C(\N)N[N+](=O)[O-])Nc2ccc(C)cc2)cc1,-2,8,20,18,4
Cn1c(NN=O)nc2ccccc21,1,24,20,36,56*
C[n+]1c(-c2ccccc2)c2cc(N)ccc2c2ccc(N)cc21,-15,35,-68,-13,100*
CCC(=O)N1N=C(c2c(O)n(CCc3ccccc3)c(=O)[nH]c2=O)CC1c1ccc(OC)c(OC)c1 (stereo unspecified),3,9,-6,-10,100*
Cc1cc(OCC(=O)NC(Cc2ccc(Cl)cc2)C(=O)O)c2c3c(c(=O)oc2c1)CCCC3 (stereo unspecified),-1,8,-3,16,11
CC(=O)N1N=C(c2c(O)n(C)c(=O)n(C)c2=O)CC1c1ccccc1 (stereo unspecified),6,1,9,0,51*
Cc1ccc(N2C(=O)CC(=O)NC2=O)cc1Cl,6,-7,-9,5,-2
C[C@]12CC[C@@H](O)CC1=CCC1C2CC[C@]2(C)C(=O)[C@H](F)CC12 (stereo partly specified),-16,50,17,11,nt
CCCCn1c(=O)c(C(=O)NCCc2ccccc2)c(O)c2ccccc21,-6,17,-4,-34,54*
FC(F)(F)c1ccccc1CCN1CCNCC1,-3,20,5,12,2
COc1ccc(CCNC(=O)c2c(N)n(CCN3CCOCC3)c3nc4ccccc4nc23)cc1,1,3,21,31,50*
CCOP(=S)(OCC)Oc1nc(Cl)c(Cl)cc1Cl,11,6,-2,-11,nt
CC(=O)N1N=C(c2cccnc2)CC1c1ccccc1O (stereo unspecified),-8,-1,-4,-18,-3
CC1CCC(C(C)C)C(OC(=O)COC(=O)c2ccccc2N)C1 (stereo unspecified),-3,1,10,28,67*
Cc1ccc(-c2nn(Cc3ccccc3)cc2C(=O)O)cc1,-17,-4,2,-9,-2
COc1ccc2c3c1OC1[C@H](O)CCC4[C@@H](C2)N(C)CC[C@]314 (stereo partly specified),3,12,7,10,nt
CCCCCCn1c(=O)c(C(=O)Nc2c(C)n(C)n(-c3ccccc3)c2=O)c(O)c2ccccc21,-2,18,17,17,89*
CCCCn1c(=O)c(C(=O)Nc2ccccn2)c(O)c2ccccc21,-5,15,-6,-14,53*
CC/C(=C\C=C\[C@@H]1C=C[C@@H]2CCC[C@H]2[C@@H]1C(=O)c1ccc[nH]1)[C@@H]1O[C@@H]([C@@H](C)C(=O)O)CC[C@@H]1C,12,0,21,35,131*
CN(C)C1C(=O)C(C(N)=O)=C(O)C2(O)C(=O)C3=C(O)c4c(O)cccc4C(C)(O)C3CC12 (stereo unspecified),nt,nt,nt,nt,102*
O=C(Nc1nccs1)c1c(O)c2c(n(Cc3ccco3)c1=O)CCCC2,15,17,37,12,55*
CC(=O)[C@H]1CCC2C3CC[C@H]4C[C@@H](O)CC[C@]4(C)C3CC[C@@]21C (stereo partly specified),10,49,23,-14,nt
CN(C)[C@@H]1C(=O)C(C(N)=O)=C(O)[C@@]2(O)C(=O)C3=C(O)c4c(O)cccc4[C@@](C)(O)C3[C@H](O)C12 (stereo partly specified),-1,9,-11,2,106*
CCN1C[C@]2(C)CC[C@H](OC)[C@]34C2[C@H](OC(C)=O)[C@@]2(OCO[C@@]25C[C@H](OC)[C@H]2C[C@]3(O)C5[C@H]2OC)[C@@H]14,-2,-5,3,2,-6
Cc1cc2oc(=O)cc(-c3cc4ccccc4o3)c2cc1OC(=O)N(C)C,-8,13,24,29,1
SMILES,TIM10 inh,NLRP3 yeast inh,tim23-1 inh,tim10-1 inh,SKKanGAS inh
CCCCCn1c(=O)c(C(=O)NCc2ccncc2)c(O)c2ccccc21,11,11,6,25,78*
COCCNC(=O)c1c(NC(=O)c2ccco2)n(Cc2ccccc2)c2nc3ccccc3nc12,11,14,17,20,68*
COc1ccc(OC)c(N=Cc2c(O)n(Cc3ccccc3)c(=S)[nH]c2=O)c1,13,-2,11,9,51*
O=c1c2ccccc2nc(/C=C/c2ccc(F)cc2)n1-c1ccccn1,13,6,12,7,3
N#C/C=C/C#N,6,-5,-18,-5,nt
C=CCn1c(O)c(C(CC)=Nc2ccc(N(C)C)cc2)c(=O)[nH]c1=O,4,24,1,5,57*
CC[C@H](C)[C@@H]1O[C@@]2(C=CC1C)CC1C[C@@H](CC=C(C)C(O[C@H]3CC(OC)C(O[C@H]4CC(OC)C(O)C(C)O4)C(C)O3)C(C)C=CC=C3CO[C@@H]4C(O)C(C)=C[C@@H](C(=O)O1)[C@]34O)O2 (stereo partly specified),-4,6,19,30,nt
C1CCC2CCCCC2C1 (stereo unspecified),0,-1,-7,-11,nt
BrCC1C[n+]2c(SCc3ccccc3)nc3sc4c(c3c2O1)CCCC4 (stereo unspecified),-23,15,2,-14,-2
CCCCCCn1c(=O)c(C(=O)Nc2cnccn2)c(O)c2ccccc21,6,8,6,-6,64*
COC1=CC2[C@@H]3Cc4ccc(OC)c(O)c4[C@]2(CCN3C)CC1=O (stereo partly specified),6,8,5,21,nt
CCOC(=O)Cc1csc(NC(=O)c2c(O)c3ccccc3n(CCC(C)C)c2=O)n1,5,7,15,10,68*
O=c1[nH]c(CN2CC=C(c3ccccc3)CC2)nc2scc(-c3ccccc3)c12,-1,0,13,1,64*
CN(C)CC1CCCCC1OC(=O)Cc1ccc(Cl)c([N+](=O)[O-])c1 (stereo unspecified),4,5,3,-4,0
Cc1ccc(-c2cc(-c3ccc(C)cc3)[n+](-c3ccc(C(=O)[O-])cc3)c(-c3ccc(C)cc3)c2)cc1,-4,12,-1,12,78*
CN1C(=O)NC(=O)/C(=C/c2ccc([N+](=O)[O-])o2)C1=O,-1,8,10,9,6
C[C@]12CCC3C(CC[C@H]4C[C@H](O)CC[C@]34C)C1CC(=O)[C@@H]2O (stereo partly specified),-19,49,22,-5,nt
CC[C@H]1C2C[C@H]3[C@@H]4N(C)c5ccccc5C45C[C@H](C2[C@H]5O)N3[C@@H]1O (stereo partly specified),4,15,10,8,nt
Cc1ccc(-n2nc(C)c(C3C(C#N)=C(N)Oc4c3c(=O)oc3ccccc43)c2Cl)cc1 (stereo unspecified),nt,nt,nt,nt,119*
CCCCCCn1c(=O)c(C(=O)Nc2ncccc2O)c(O)c2ccccc21,-4,4,2,1,10
